This is a sample that favours compounds with a hit; in the whole collection about 4.5% have one here.
697 NFkB inh – lowers PMA/ionomycin-induced NF-kB signal in 697 B cells; hit rate 0.33% among 330,000; 697 B-cell NF-kB luciferase reporter, 16 h; inhibition, % at 4 µM; in the data active = inhibition above about 35%
CSC inhib – blocks cancer stem cells. cancer stem cell-like cells viability, luminescence. inhibition, % at 7.5 µM. hit rate 1.1% among 300,000; in the data active = inhibition above about 75%; inconclusive = no clear call, values can overlap the other calls; tested in HMLE shEcad cells
Gli-Sufu block – blocks Gli-Sufu signaling in a luciferase reporter; Sufu-KO-LIGHT fibroblasts, Gli luciferase reporter luminescence; inhibition, % at 5 µM; hit rate 0.74% among 340,000;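 active = inhibition above about 55%, limit read from the data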;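 note: 0% = DMSO-treated cells and 100% = wells with medium but no cells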
Beta apoptosis – beta cell apoptosis inhibition. AID 435005. protection from apoptosis, % (test concentration not listed). INS-1E cytokine-induced death, ATP luminescence, 48 h; percent of positive-control rescue, neutral wells zero. hit rate 0.8% among 300,000;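 active = Every replicate reaches about 75%, or at least half do and their mean reaches it too, limit read from the data; inconclusive = At least half of replicates reach the limit but their mean does not; inactive = Under half of replicates reach the limit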;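 note: 0% = cytokine-treated negative control wells and 100% = positive control rescue; higher means more ATP so stronger rescue from cytokine killing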
Mdm2-MdmX inh – inhibitors of human Mdm2/MdmX interaction. O15151+Q00987. SaOS-2 split-luciferase Mdm2/MdmX complementation, luminescence. inhibition, % at 8 µM. hit rate 3% among 330,000;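 active = inhibition of at least 50% at 8 µM in the primary screen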
Target sequence (O15151 whole entry, looked up): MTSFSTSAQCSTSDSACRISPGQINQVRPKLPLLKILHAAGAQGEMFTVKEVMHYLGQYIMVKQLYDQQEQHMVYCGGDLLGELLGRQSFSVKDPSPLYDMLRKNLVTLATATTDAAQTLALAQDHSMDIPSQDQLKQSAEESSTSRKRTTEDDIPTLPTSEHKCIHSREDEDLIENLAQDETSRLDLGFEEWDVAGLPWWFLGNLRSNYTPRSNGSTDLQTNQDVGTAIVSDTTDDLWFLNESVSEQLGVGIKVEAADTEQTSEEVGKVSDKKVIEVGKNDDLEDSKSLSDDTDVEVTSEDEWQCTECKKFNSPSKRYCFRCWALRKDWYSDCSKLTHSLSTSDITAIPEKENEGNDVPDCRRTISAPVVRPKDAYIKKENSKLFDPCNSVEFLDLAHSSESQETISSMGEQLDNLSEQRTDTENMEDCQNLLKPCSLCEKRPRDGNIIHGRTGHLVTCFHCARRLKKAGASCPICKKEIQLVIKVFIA
Target sequence (Q00987 whole entry, looked up): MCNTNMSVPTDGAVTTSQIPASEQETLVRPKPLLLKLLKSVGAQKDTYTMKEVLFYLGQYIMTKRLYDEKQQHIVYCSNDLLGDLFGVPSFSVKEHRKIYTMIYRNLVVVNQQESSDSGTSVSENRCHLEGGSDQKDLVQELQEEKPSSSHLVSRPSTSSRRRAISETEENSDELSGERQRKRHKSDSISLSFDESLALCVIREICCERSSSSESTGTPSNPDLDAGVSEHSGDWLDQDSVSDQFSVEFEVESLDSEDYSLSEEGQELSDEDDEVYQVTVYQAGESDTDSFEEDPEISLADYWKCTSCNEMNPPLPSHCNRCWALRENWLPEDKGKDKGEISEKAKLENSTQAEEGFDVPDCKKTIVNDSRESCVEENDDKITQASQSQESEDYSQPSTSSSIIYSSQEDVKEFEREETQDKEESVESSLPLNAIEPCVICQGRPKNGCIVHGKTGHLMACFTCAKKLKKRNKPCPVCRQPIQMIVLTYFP
Jurkat NFkB inh – inhibitors of the PMA/ionomycin-induced NF-kB reporter in Jurkat cells. PMA/ionomycin-induced NF-kB luciferase reporter, luminescence. inhibition, % at 4 µM. hit rate 0.53% among 330,000; in the data active = inhibition above about 50%
Jurkat NFkB conf – inhibitors of the PMA/ionomycin-induced NF-kB reporter in Jurkat cells, retest | inhibition, % at 4 µM | shares compounds with Jurkat NFkB inh | hit rate 27% among 2,700 | Jurkat NF-kB luciferase, 16 h | AID 435020;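 active = inhibition reaching about 45% at 4 µM in either replicate, limit read from the data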;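 note: plate controls were PMA/ionomycin stimulated DMSO wells for no effect and unstimulated DMSO wells for full effect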
697 NFkB conf – lowers PMA/ionomycin-induced NF-kB signal in 697 B cells. shares compounds with 697 NFkB inh. 697 B-cell NF-kB luciferase, 16 h. inhibition, % at 4 µM. hit rate 35% among 2,000. AID 449746; in the data active = inhibition mostly above about 28%, no sharp cut-off; inactive = mostly below about 22%
Mdm2 MdmX conf – human Mdm2/MdmX binding inhibition, confirmed | shares compounds with Mdm2-MdmX inh | luminescent assay | inhibition, % at 8 µM | hit rate 55% among 10,000 | AID 489028; in the data active = inhibition above about 40%
FLuc counter – inhibits full-length luciferase, flagging false Mdm2/MdmX hits; shares compounds with Mdm2-MdmX inh; SaOS-2 full-length luciferase counterscreen, luminescence; inhibition, % at 8 µM; hit rate 77% among 6,200; AID 504607;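 active = mean inhibition at 8 µM reaching about 37%, which flags the compound as non-specific, limit read from the data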;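 note: p53-null SaOS-2 cells with luciferase driven by a doxycycline-inducible promoter; compound on cells about two nights before reading with doxycycline added after day one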
Gli-Sufu confirm – confirmation of Gli-SUFU pathway antagonists; inhibition, % at 5 µM; Sufu-KO-LIGHT cells, Gli luciferase reporter, luminescence; shares compounds with Gli-Sufu block; hit rate 40% among 2,500; AID 602428;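 active = mean inhibition at 5 µM reaching about 45%, limit read from the data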;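 note: plate controls were DMSO-treated cells for no effect and wells lacking cells for full effect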
Gli cytotox – cytotoxicity counter-screen for Gli-SUFU antagonists; shares compounds with Gli-Sufu block; Sufu-KO-LIGHT cells cytotoxicity, ATP luminescence; cytotoxicity, % at 5 µM; hit rate 32% among 2,500;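 active = mean cytotoxicity at 5 µM above about 25%, limit read from the data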;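 note: cells exposed to compound overnight for roughly 16 to 18 hours; plate controls were DMSO wells with cells for no effect and medium without cells for full effect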
Wnt3a counter – counter-screen for Gli-SUFU antagonists: Wnt3a reporter inhibition | shares compounds with Gli-Sufu block | Wnt-LIGHT cells, Wnt3a-driven luciferase reporter, luminescence | inhibition, % at 6.25 µM | hit rate 20% among 2,500;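 active = mean inhibition above about 25%, limit read from the data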
Starred values were filed as active, the others as inactive; i = inactive; ? = inconclusive; nt = not tested or not shown; + = active, no number.

SMILES | 697 NFkB inh | CSC inhib | Gli-Sufu block | Beta apoptosis | Mdm2-MdmX inh | Jurkat NFkB inh | Jurkat NFkB conf | Mdm2 MdmX conf | FLuc counter | Gli-Sufu confirm | Gli cytotox | Wnt3a counter | others
O=C(Nc1ccc(N2CCCCC2)cc1)c1ccc(F)cc1 | -158.4 | -5.6 | -80.1 | 2.3 | -68.8 | -167.3 | -82.8 | nt | nt | nt | nt | nt
CN(C)CCCNS(=O)(=O)c1ccc(N2CCN(Cc3ccc4c(c3)OCO4)CC2)c([N+](=O)[O-])c1 | -6.0 | 10.1 | 54.2 | 22.8 | 15.0 | 62.4* | 26.5 | nt | nt | 38.5 | 22.3 | 0.0
C=CCn1c(SCc2c(C)noc2C)nc2ccccc2c1=O | 15.6 | ? | 54.6 | 16.2 | 58.3* | 77.8* | 51.7* | 59.8* | 65.9* | 54.1* | 57.9* | -15.9
COc1ccc(-c2cn3c4c(sc3n2)CCCC4)cc1 | -292.2 | -1.1 | -122.6 | -0.3 | -84.8 | -191.0 | -130.4 | nt | nt | nt | nt | nt | 697 NFkB conf=-346.5
CCCCC(=O)NC(c1ccc(N(C)C)cc1)c1ccc2cccnc2c1O (centres undefined) | -22.7 | 108.2* | 87.6* | 93.8* | 74.6* | 53.6* | 76.9* | 86.0* | 23.7 | 85.9* | 36.8* | 93.3*
COc1ccc(-c2cc(C(=O)Nc3cc(C)ccc3O)no2)cc1 | -143.1 | 5.1 | -41.8 | -2.5 | 56.5* | 62.4* | -33.6 | -9.9 | nt | nt | nt | nt
CC(C)(C)c1nnc(N/N=C/c2ccccc2O)n(N)c1=O | -39.9 | nt | 61.4* | nt | 58.6* | 56.4* | 73.1* | 82.1* | 22.4 | 71.0* | 51.1* | 55.0*
O=C(Nc1ccc(-c2nc3ccccc3s2)c(O)c1)C1=COCCO1 | -334.6 | 3.0 | -75.4 | 23.5 | -47.2 | -241.7 | -71.8 | nt | nt | nt | nt | nt | 697 NFkB conf=-133.7
Cc1ccc(CNc2ccc3c(c2)nc(C)n3C)cc1 | -200.9 | -9.9 | -47.9 | 0.5 | -68.5 | -156.0 | -59.2 | nt | nt | nt | nt | nt
CCCCC(=O)NC(c1ccc(Cl)cc1)c1ccc2cccnc2c1O (centres undefined) | -17.7 | 153.0* | 89.3* | 96.7* | 77.1* | 51.4* | 79.7* | 85.8* | 11.3 | 88.2* | 36.7* | 87.5*
COc1ccc(N2CCc3c(C)nc4c(OC)cc(OC)cc4c32)cc1 | -24.1 | nt | 54.5 | nt | 50.5* | 51.3* | 9.7 | 33.6 | nt | 27.5 | 4.8 | -42.4
CC(=O)NC(c1ccc2ccccc2c1)c1ccc2cccnc2c1O (centres undefined) | -12.1 | 102.4* | 91.6* | nt | 86.1* | 56.8* | 82.2* | 89.7* | 21.9 | 82.9* | 40.0* | 77.8*
COc1ccc(C(=O)CN2C(=O)c3ccccc3S2(=O)=O)cc1 | 56.4* | -4.5 | 88.3* | -0.4 | 93.6* | 73.3* | 58.1* | 95.4* | 25.5 | 93.4* | 38.3* | 101.7* | 697 NFkB conf=59.8*
Cc1cc(C(=O)CN2C(=O)c3ccccc3S2(=O)=O)c(C)n1CC1CCCO1 (centres undefined) | 44.5* | -6.8 | 83.0* | -0.6 | 53.7* | 78.8* | 21.8 | 37.0 | 8.8 | 82.2* | 54.4* | 98.6* | 697 NFkB conf=8.2
CCCCC(=O)NC(c1ccc(N(CC)CC)cc1)c1ccc2cccnc2c1O (centres undefined) | -35.0 | + | 93.5* | 88.6* | 82.5* | 64.2* | 76.0* | 85.8* | 20.0 | 88.3* | 43.8* | 92.2*
CCCC1=Nc2cc(C(=O)N3CCCC3)ccc2Sc2ccc(C)cc21 | -9.3 | 12.9 | 52.5 | 0.6 | 16.7 | -2.4 | nt | nt | nt | 33.9 | 3.1 | 14.9
Cc1ccc(OCc2nc(-c3cccs3)no2)c([N+](=O)[O-])c1 | -274.3 | 0.5 | -138.7 | 1.3 | -201.0 | -248.5 | -162.5 | nt | nt | nt | nt | nt | 697 NFkB conf=-353.2
CCCC(=O)NC(c1ccc(C)cc1)c1ccc2cccnc2c1O (centres undefined) | -10.4 | 110.2* | 89.2* | 112.0* | 80.6* | 52.0* | 85.8* | 87.2* | 53.0* | 85.1* | 49.6* | 86.9*
Cc1ccc(Nc2nc(-c3c(C)nc4ncccn34)cs2)cc1 | 19.9 | 62.1 | 57.0* | 9.4 | 74.0* | 67.6* | 48.5* | 83.9* | 72.5* | 64.1* | 62.1* | -61.4
C=C(C)COc1ccc(-c2n[nH]c(C)c2-c2ccc(OC)c(OC)c2)c(O)c1 | -13.2 | 80.9* | -6.8 | 20.5 | 70.9* | 66.9* | 50.4* | 53.6* | 62.7* | nt | nt | nt
Cc1cc(NC(=O)c2cc3cccc([N+](=O)[O-])c3[nH]2)ccc1F | -107.1 | -3.1 | -72.8 | -4.4 | -93.2 | -154.8 | -81.2 | nt | nt | nt | nt | nt
C=CC[C@]12CCc3sccc3C1N(c1ccc(C(=O)OCC)cc1)C2=O (some centres undefined) | -20.1 | 0.7 | 3.6 | -4.5 | 9.7 | 14.7 | nt | nt | nt | nt | nt | nt
COc1ccc(-n2nc3c(N4CCC(C(=O)NCCc5ccccc5C)CC4)nnc(C)c3c2C)cc1 | -14.2 | ? | -4.2 | 37.6 | 35.7 | 33.3 | nt | nt | nt | nt | nt | nt
COc1cccc(C=NNC(=O)C(C)SC(C)C(=O)NN=Cc2cccc(OC)c2)c1 (centres undefined) | nt | nt | 52.1 | nt | nt | nt | nt | nt | nt | 6.0 | -13.6 | -10.5
Cc1cc(N2CCCCC2)nc(NCc2ccccc2)n1 | -19.4 | nt | 50.1 | 52.1 | 64.7* | 67.7* | 16.6 | 44.7* | 60.6* | 41.5 | 13.6 | 10.4
CC[C@@]1(c2ccccc2C)C(=O)N(C(=O)OC)N1C(=O)OC | 19.8 | 19.0 | 2.5 | -3.5 | 20.1 | -7.5 | nt | nt | nt | nt | nt | nt
O=c1oc(C2(O)CCCCC2)cc2ccc(-c3ccc4[nH]ccc4c3)cc12 | i | nt | 3.5 | 3.4 | 81.5* | -168.2 | -75.3 | 61.0* | 41.2* | nt | nt | nt | 697 NFkB conf=i
CCOC(=O)c1cnc2c(-c3ccccc3)cnn2c1N | -231.8 | 2.1 | -135.8 | 2.5 | -95.4 | -163.5 | -127.8 | nt | nt | nt | nt | nt
Cc1ccc(N/N=C(\C#N)C(=N)N2CCCCCC2)cc1 | -147.6 | 3.9 | -86.8 | 2.9 | -110.6 | -185.0 | -89.6 | nt | nt | nt | nt | nt
COc1ccc(C(=O)N=c2nc3ccccn3s2)cc1 | -388.5 | 29.4 | -55.9 | 28.7 | 30.2 | -83.5 | nt | nt | nt | nt | nt | nt | 697 NFkB conf=-281.6

Compound activity: PubChem BioAssay, several laboratories
